Assay results reported in PubChem BioAssay (NCATS).
Results filed as inconclusive are left out. Active and inactive are the calls of the source. Calls come from the whole dose curve; as a rule, active = well fitted curve in the direction sought with a large enough effect; inconclusive = small, poorly fitted or top-dose-only effect, or another doubt; inactive = no such curve, though single readings can be large; an effect the other way counts as inactive or inconclusive.
Note: nearly all actives have a fitted effect of over 70% in size.
Potency is the fitted concentration of half-maximal effect.

Test system: not listed separately
Assay: qHTS for Inhibitors of Ubiquitin-specific Protease USP2a Using CHOP2 as the Reporter: Cytotox Assay (AID 652170)
Details: HCT116 viability, CellTiter-Glo luminescence, 72 h; series mostly up to 46.1 µM
Summary of the method: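 HCT116 human colon cancer cells, 600 per well in DMEM with 10% FBS, exposed to compounds for 72 hr at 37 deg C. ATP measured by CellTiter-Glo luminescence, normalized to DMSO cells and no-cell background.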
In the case of `Cc1ccc(-c2cc(C(=O)Nc3cccc(S(=O)(=O)Nc4nccs4)c3)c3ccccc3n2)cc1C`, the Potency was “inactive”.
In the case of `O=S(=O)(Nc1nccs1)c1ccc(Nc2nc(-c3ccc(-c4ccccc4)cc3)cs2)cc1`, the Potency was “inactive”.
In the case of `CNS(=O)(=O)c1ccc(NC(=O)c2cc(-c3ccc(C)c(C)c3)nc3ccccc23)cc1`, the Potency was “inactive”.
For `Cc1ccc(-c2cc(C(=O)Nc3ccc(S(C)(=O)=O)cc3)c3ccccc3n2)cc1C`, the Potency was “inactive”.
With `Cc1ccc(-c2cc(C(=O)Nc3ccc(S(=O)(=O)N(C)Cc4nccs4)cc3)c3ccccc3n2)cc1C` the Potency was “inactive”.
In the case of `O=C(Nc1ccc(S(=O)(=O)Nc2nccs2)cc1)c1ccc2ccccc2c1`, the Potency was “inactive”.
For `CCCCC1CCC(C(=O)Nc2ccc(S(=O)(=O)Nc3cc(C)on3)cc2)CC1` (stereo unspecified), the Potency was “inactive”.
With `Cc1ccc(S(=O)(=O)Nc2ccccc2Nc2nc(-c3ccccc3)cs2)cc1` the Potency was “inactive”.
For `O=C(Nc1ccc(C(=O)Nc2nccs2)cc1)c1ccc2ccccc2c1`, the Potency was “inactive”.
With `COC(=O)C1=CC[C@H](c2ccc(C)cc2)N(S(=O)(=O)c2ccc(C)cc2)[C@@H]1c1ccc(C(C)(C)C)cc1` the Potency was “inactive”.
In the case of `Cc1ccc(S(=O)(=O)Nc2ccc(OC(F)(F)F)cc2C(=O)Nc2nc(-c3ccccc3)cs2)cc1`, the Potency was 5.9 µM (active).
For `Cc1ccc(-c2cc(C(=O)Nc3cccnc3)c3ccccc3n2)cc1C`, the Potency was “inactive”.
In the case of `Cc1ccc(S(=O)(=O)Nc2ccccc2C(=O)Nc2ncc(-c3ccccc3)o2)cc1`, the Potency was 4.69 µM (active).
With `Cc1ccc(-c2cc(C(=O)NCc3ccc(S(N)(=O)=O)cc3)c3ccccc3n2)cc1C` the Potency was “inactive”.
For `Cc1ccc(-c2cc(C(=O)Nc3ccc(S(=O)(=O)Nc4ccccn4)cc3)c3ccccc3n2)cc1C`, the Potency was “inactive”.
In the case of `Cc1ccc(NC(=O)c2cc(-c3ccc(C)c(C)c3)nc3ccccc23)cc1`, the Potency was “inactive”.
With `Cc1ccc(S(=O)(=O)Nc2ccccc2C(=O)Nc2cnc(-c3ccccc3)cn2)cc1` the Potency was 16.6 µM (active).
For `Cc1ccc(-c2cc(C(=O)Nc3ccncc3)c3ccccc3n2)cc1C`, the Potency was 18.7 µM (active).
With `Cc1ccc(S(=O)(=O)Nc2ccc(Cl)c(C(=O)Nc3nc(-c4ccccc4)cs3)c2)cc1` the Potency was “inactive”.
With `Cc1ccc(-c2cc(C(=O)Nc3ccc(S(=O)(=O)Nc4ccncc4)cc3)c3ccccc3n2)cc1C` the Potency was “inactive”.
For `CCCCC1CCC(C(=O)Nc2ccc(S(=O)(=O)Nc3nccs3)cc2)CC1` (stereo unspecified), the Potency was “inactive”.
For `Cc1ccc(-c2cc(C(=O)Nc3ccc(S(=O)(=O)Nc4cccnc4)cc3)c3ccccc3n2)cc1C`, the Potency was “inactive”.
For `Cc1ccc(-c2cc(C(=O)Nc3ccc4[nH]ccc4c3)c3ccccc3n2)cc1C`, the Potency was “inactive”.
In the case of `O=C(C[C@H]1CC[C@@H](C(=O)Nc2ccc(S(=O)(=O)Nc3nccs3)cc2)C1)c1ccccc1`, the Potency was “inactive”.
In the case of `Cc1ccc(-c2cc(C(=O)Nc3ccc4ccccc4c3)c3ccccc3n2)cc1C`, the Potency was “inactive”.

Molecular target: Ubiquitin carboxyl-terminal hydrolase 2 (Homo sapiens) (UniProt O75604)
Sequence (O75604 whole entry, looked up): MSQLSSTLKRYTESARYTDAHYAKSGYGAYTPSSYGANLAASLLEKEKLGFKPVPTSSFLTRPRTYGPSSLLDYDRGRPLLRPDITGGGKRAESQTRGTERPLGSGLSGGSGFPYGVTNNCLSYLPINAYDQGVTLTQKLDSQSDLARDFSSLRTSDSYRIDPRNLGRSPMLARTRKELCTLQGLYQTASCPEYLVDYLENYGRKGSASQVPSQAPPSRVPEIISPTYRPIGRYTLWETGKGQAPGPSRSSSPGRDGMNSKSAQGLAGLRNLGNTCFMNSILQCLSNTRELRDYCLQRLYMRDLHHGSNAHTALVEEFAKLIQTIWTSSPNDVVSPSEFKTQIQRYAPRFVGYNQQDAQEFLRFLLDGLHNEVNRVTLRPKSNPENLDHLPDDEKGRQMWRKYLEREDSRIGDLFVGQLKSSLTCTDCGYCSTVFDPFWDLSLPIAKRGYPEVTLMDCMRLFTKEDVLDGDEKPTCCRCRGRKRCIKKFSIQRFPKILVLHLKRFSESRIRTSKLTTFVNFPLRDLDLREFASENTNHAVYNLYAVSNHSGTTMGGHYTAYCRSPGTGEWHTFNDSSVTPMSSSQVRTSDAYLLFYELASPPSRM
Assay: qHTS for Inhibitors of Ubiquitin-specific Protease USP2a Using CHOP2 as the Reporter: K484 Substrate (AID 652173);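 note: cleavage of internally quenched K48 di-ubiquitin substrate measured as rising fluorescence over time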
Details: USP2 cleavage of DiUb K48 IQF substrate, fluorescence; series mostly up to 57.5 µM
Summary of the method: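 USP2 (dispensed at 5 nM) was pinned with compounds, then DiUb K48 internally quenched fluorescent substrate (dispensed at 100 nM) was added. The buffer was 20 mM Tris pH 8, 2 mM beta-mercaptoethanol and 0.05% CHAPS. Cleavage was read kinetically as rising fluorescence, Ex 525/Em 598.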
For `Cc1ccc(-c2cc(C(=O)Nc3ccc(C#N)cc3)c3ccccc3n2)cc1C`, the Potency was 12.2 µM (active).
For `Cc1ccc(-c2cc(C(=O)Nc3cccc(S(=O)(=O)Nc4nccs4)c3)c3ccccc3n2)cc1C`, the Potency was 3.06 µM (active).
With `O=S(=O)(Nc1nccs1)c1ccc(Nc2nc(-c3ccc(-c4ccccc4)cc3)cs2)cc1` the Potency was 1.93 µM (active).
In the case of `CNS(=O)(=O)c1ccc(NC(=O)c2cc(-c3ccc(C)c(C)c3)nc3ccccc23)cc1`, the Potency was 4.85 µM (active).
For `Cc1ccc(-c2cc(C(=O)Nc3ccc(S(C)(=O)=O)cc3)c3ccccc3n2)cc1C`, the Potency was 6.85 µM (active).
For `Cc1ccc(-c2cc(C(=O)Nc3ccc(S(=O)(=O)N(C)Cc4nccs4)cc3)c3ccccc3n2)cc1C`, the Potency was 3.85 µM (active).
For `O=C(Nc1ccc(S(=O)(=O)Nc2nccs2)cc1)c1ccc2ccccc2c1`, the Potency was 2.73 µM (active).
With `CCCCC1CCC(C(=O)Nc2ccc(S(=O)(=O)Nc3cc(C)on3)cc2)CC1` (stereo unspecified) the Potency was 12.2 µM (active).
For `Cc1ccc(S(=O)(=O)Nc2ccccc2Nc2nc(-c3ccccc3)cs2)cc1`, the Potency was 3.85 µM (active).
In the case of `O=C(Nc1ccc(C(=O)Nc2nccs2)cc1)c1ccc2ccccc2c1`, the Potency was 3.85 µM (active).
For `Cc1ccc(-c2cc(C(=O)Nc3cccc(S(N)(=O)=O)c3)c3ccccc3n2)cc1C`, the Potency was 5.44 µM (active).
In the case of `Cc1ccc(S(=O)(=O)Nc2ccc(OC(F)(F)F)cc2C(=O)Nc2nc(-c3ccccc3)cs2)cc1`, the Potency was 2.43 µM (active).
For `Cc1ccc(-c2cc(C(=O)Nc3cccnc3)c3ccccc3n2)cc1C`, the Potency was 19.3 µM (active).
With `Cc1ccc(S(=O)(=O)Nc2ccccc2C(=O)Nc2ncc(-c3ccccc3)o2)cc1` the Potency was 2.43 µM (active).
In the case of `Cc1ccc(-c2cc(C(=O)NCc3ccc(S(N)(=O)=O)cc3)c3ccccc3n2)cc1C`, the Potency was 9.68 µM (active).
In the case of `Cc1ccc(S(=O)(=O)Nc2ccc(C(=O)Nc3nc(-c4ccccc4)cs3)cc2Cl)cc1`, the Potency was 2.17 µM (active).
With `Cc1ccc(-c2cc(C(=O)Nc3ccc(S(=O)(=O)Nc4ccccn4)cc3)c3ccccc3n2)cc1C` the Potency was 4.32 µM (active).
For `Cc1ccc(S(=O)(=O)Nc2ccccc2C(=O)Nc2cnc(-c3ccccc3)cn2)cc1`, the Potency was 3.43 µM (active).
For `Cc1ccc(-c2cc(C(=O)Nc3ccncc3)c3ccccc3n2)cc1C`, the Potency was 13.7 µM (active).
For `Cc1ccc(S(=O)(=O)Nc2ccc(Cl)c(C(=O)Nc3nc(-c4ccccc4)cs3)c2)cc1`, the Potency was 2.43 µM (active).
For `Cc1ccc(-c2cc(C(=O)Nc3ccc(S(=O)(=O)Nc4ccncc4)cc3)c3ccccc3n2)cc1C`, the Potency was 9.68 µM (active).
With `CCCCC1CCC(C(=O)Nc2ccc(S(=O)(=O)Nc3nccs3)cc2)CC1` (stereo unspecified) the Potency was 4.85 µM (active).
For `Cc1ccc(-c2cc(C(=O)Nc3ccc(S(=O)(=O)Nc4cccnc4)cc3)c3ccccc3n2)cc1C`, the Potency was 6.85 µM (active).
In the case of `Cc1ccc(-c2cc(C(=O)Nc3ccc4[nH]ccc4c3)c3ccccc3n2)cc1C`, the Potency was 8.63 µM (active).
For `O=C(C[C@H]1CC[C@@H](C(=O)Nc2ccc(S(=O)(=O)Nc3nccs3)cc2)C1)c1ccccc1`, the Potency was 19.3 µM (active).
In the case of `Cc1ccc(-c2cc(C(=O)Nc3ccc4ccccc4c3)c3ccccc3n2)cc1C`, the Potency was 19.3 µM (active).
